From PubChem BioAssay (Tox21)
Several values for one entry are separate records, joined by “and”; a condition that tells them apart may be missing. Identical values can stand only once. Results filed as inconclusive are left out. Where a structure was tested more than once in an assay, its records may differ in their call. Activity calls are given as the source filed them. Unless noted, calls follow the shape of the dose curve; as a rule, active = well fitted curve in the direction sought with a large enough effect in the repeat runs; inconclusive = weak or mixed curves; inactive = no such curve, though single readings can be large; an effect the other way counts as inactive or inconclusive.

Experiments:
[1] = A CellTox Green Cytotoxicity Assay to monitor cytotoxicity in HEK293 cells - 32 hour (AID 1224881); also: nearly all actives have a fitted effect of over 40% in size
Summary of the method: (§1)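 Seeding of HEK293 cells together with cytotoxicity dye preceded a 5 h incubation at 37 C/5% CO2. Test compounds in DMSO were then added and fluorescence monitored across 40 h.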

[2] = A CellTox Green Cytotoxicity Assay to monitor cytotoxicity in HepG2 cells - 0 hour (AID 1224882); also: nearly all actives have a fitted effect of over 35% in size
Summary of the method: (§2)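 Nonlytic assay: viable cells exclude the dye, so fluorescence scales with cell death. HepG2 at 600 cells/well, compounds added after 5 h, signal read across 40 h.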

[3] = A CellTox Green Cytotoxicity Assay to monitor cytotoxicity in HepG2 cells - 32 hour (AID 1224883); also: nearly all actives have a fitted effect of over 50% in size; also: potency is read from the fitted curve at half-maximal effect
Summary of the method: as §2

[4] = A CellTox Green Cytotoxicity Assay to monitor cytotoxicity in HEK293 cells - 8 hour (AID 1224884); also: nearly all actives have a fitted effect of over 35% in size
Summary of the method: as §1

[5] = qHTS RealTime-Glo MT Cell Viability Assay in HepG2 cells - 16 hour (AID 1224885); also: nearly all actives have a fitted effect of over 50% in size
Summary of the method: (§3)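 Viability was tracked continuously by NanoLuc luminescence from prosubstrate reduced by living HepG2 cells, at successive time points over 40 h of compound exposure. Cells with reagent were preincubated 5 h at 37 °C before compound addition.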

[6] = qHTS RealTime-Glo MT Cell Viability Assay in HEK293 cells - 24 hour (AID 1224886); also: nearly all actives have a fitted effect of over 50% in size; also: potency is read from the fitted curve at half-maximal effect
Summary of the method: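 Viability tracked continuously by luminescence as live cells reduce a prosubstrate for NanoLuc; HEK293 cells preincubated 5 h, compound-treated at 37 C, and read at 0, 8, 16, 24, 32 and 40 h.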

[7] = qHTS RealTime-Glo MT Cell Viability Assay in HEK293 cells - 8 hour (AID 1224887); also: nearly all actives have a fitted effect of over 50% in size; also: potency is read from the fitted curve at half-maximal effect
Summary of the method: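 Tox21 screen in HEK293 using RealTime-Glo MT chemistry, with cells and reagent co-dispensed. Luminescence proportional to viable cell number was captured at intervals during 40 h compound exposure at 37 C.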

[8] = A CellTox Green Cytotoxicity Assay to monitor cytotoxicity in HEK293 cells - 16 hour (AID 1224888); also: nearly all actives have a fitted effect of over 35% in size
Summary of the method: as §1

[9] = A CellTox Green Cytotoxicity Assay to monitor cytotoxicity in HepG2 cells - 8 hour (AID 1224890); also: nearly all actives have a fitted effect of over 45% in size
Summary of the method: as §2

[10] = qHTS assay to identify small molecule antagonists of the estrogen receptor alpha (ER-alpha) signaling pathway using the BG1 cell line in the presence of 0.1 nM 17-beta-estradiol - cell viability counter screen (AID 1259241); also: nearly all actives have a fitted effect of over 40% in size
Summary of the method: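 Measures cytotoxicity alongside the ER-alpha antagonist readout: VM7Luc4E2 cells, charcoal-stripped serum, 0.1 nM 17beta-estradiol final, 22 hr compound incubation at 37C, CellTiter-Fluor fluorescence.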

[11] = qHTS assay to identify small molecule antagonists of the androgen receptor (AR) signaling pathway using the MDA cell line in the presence of 0.5 nM R1881 - cell viability counter screen (AID 1259242); also: nearly all actives have a fitted effect of over 45% in size; also: potency is read from the fitted curve at half-maximal effect
Summary of the method: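 R1881 at 0.5 nM final stimulated MDA-kb2 cells during 16 hr compound treatment at 37C. Cytotoxicity read: CellTiter-Fluor fluorescence after 30 min.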

[12] = target: Estrogen receptor (Homo sapiens) (UniProt P03372); experiment: qHTS assay to identify small molecule antagonists of the estrogen receptor alpha (ER-alpha) signaling pathway using the BG1 cell line in the presence of 0.1 nM 17-beta-estradiol (AID 1259244); also: nearly all actives have a fitted effect of over 50% in size
Summary of the method: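 VM7Luc4E2; 4xERE-luciferase; 0.1 nM E2 final; 22 h co-incubation, 37C; ONE-Glo luminescence after 30 min at room temperature.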

[13] = qHTS assay to identify small molecule phospholipidosis (PLD) inducers (AID 1259344; active = well fitted curve in the direction sought with a large enough effect; an effect the other way counts as inactive or inconclusive)
Summary of the method: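 Phospholipidosis is scored by imaging LipidTOX-stained pits in HepG2 cells exposed to compound for 24 h at 37 C; pit counts and integrated intensities per well and per cell serve as outputs.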

[14] = qHTS assay to identify small molecule HDAC inhibitors (AID 1259364);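 also: wild-type HCT-116 cells with endogenous class I/II HDAC activity; top concentration of the series differs between compounds; nearly all actives have a fitted effect of over 45% in size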
Summary of the method: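 Relative class I and II HDAC activity is taken from the luminogenic signal in HCT-116 cells, with compound exposure 2 hr and reagent development 30 min at room temperature.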

[15] = qHTS assay to identify small molecule agonists of the sonic hedgehog signaling (Shh) pathway - cell viability counter screen (AID 1259366); also: nearly all actives have a fitted effect of over 50% in size
Summary of the method: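 After a 4hr attachment at 37C, NIH/3T3 cells bearing an integrated Gli1-driven luciferase reporter were dosed with compounds. Treatment lasted 24hr, with the final hour including CellTiter-Fluor for a fluorescence viability measurement.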

[16] = qHTS assay to identify small molecule antagonists of the sonic hedgehog signaling (Shh) pathway - cell viability counter screen (AID 1259367); also: nearly all actives have a fitted effect of over 55% in size; also: potency is read from the fitted curve at half-maximal effect
Summary of the method: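 Cells: 3T3 Gli1-Luc, 2,000/well, 4 hr pre-incubation. Compounds in DMSO, then conditioned medium. Incubation 24 hr, 37C, 5% CO2. CellTiter-Fluor at 23 hr, 1 hr, fluorescence.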

[17] = qHTS assay to identify small molecule agonists of the sonic hedgehog signaling (Shh) pathway (AID 1259368; calls by dose curve;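 also: NIH/3T3-derived 3T3Gli1-Luc cells carrying a stable Gli1-driven firefly luciferase reporter; series mostly up to about 92 µM; nearly all actives have a fitted effect of over 15% in size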)
Summary of the method: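 Mouse fibroblast (NIH/3T3) reporter cells with stably integrated Gli1-Luc were treated 24 hr with compound; firefly luciferase luminescence served as the read-out.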

[18] = qHTS assay to identify small molecule HDAC inhibitors - cell viability counter screen (AID 1259365)
Summary of the method: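 Following a 2hr exposure of overnight-plated wild-type HCT-116 cells to DMSO-delivered compounds, CellTiter-Glo was added and luminescence recorded after 30min at room temperature.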

[19] = qHTS RealTime-Glo MT Cell Viability Assay in HepG2 cells - 0 hour (AID 1224889); also: nearly all actives have a fitted effect of over 50% in size; also: potency is read from the fitted curve at half-maximal effect
Summary of the method: as §3
% is scaled to controls: 0 for no effect and ±100 for the full control effect.

Sequence of Estrogen receptor (Homo sapiens) (P03372 whole entry, looked up): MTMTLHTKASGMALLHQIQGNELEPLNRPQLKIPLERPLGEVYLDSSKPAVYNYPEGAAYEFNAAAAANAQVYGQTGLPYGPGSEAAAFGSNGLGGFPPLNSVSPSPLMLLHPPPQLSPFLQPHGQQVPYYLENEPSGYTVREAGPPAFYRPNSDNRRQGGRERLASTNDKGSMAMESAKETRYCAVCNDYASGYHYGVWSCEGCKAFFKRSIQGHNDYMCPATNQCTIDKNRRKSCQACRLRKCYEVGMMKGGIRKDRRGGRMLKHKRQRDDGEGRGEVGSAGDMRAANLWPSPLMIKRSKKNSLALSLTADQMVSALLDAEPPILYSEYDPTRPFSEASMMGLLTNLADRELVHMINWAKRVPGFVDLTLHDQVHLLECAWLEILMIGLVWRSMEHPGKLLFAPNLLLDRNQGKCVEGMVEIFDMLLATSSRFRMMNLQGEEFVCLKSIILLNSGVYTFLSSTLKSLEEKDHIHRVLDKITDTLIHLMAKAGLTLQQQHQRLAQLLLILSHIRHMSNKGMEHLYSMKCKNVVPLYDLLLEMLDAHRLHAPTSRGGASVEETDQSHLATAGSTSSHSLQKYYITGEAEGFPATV

Nc1ncnc2nc[nH]c12
inactive: Potency [1] | Potency [2] | Potency [3] | Potency [4] | Potency [5] | Potency [6] | Potency [7] | Potency [8] | Potency [9] | Potency [10] | Potency [11] | Potency [12] | Potency [13] | Potency [14] | Potency [15] | Potency [16] | Potency [17]

Cc1cccc(N(C)C(=S)Oc2ccc3ccccc3c2)c1
inactive: Potency [1] | Potency [2] | Potency [3] | Potency [4] | Potency [5] | Potency [6] | Potency [7] | Potency [8] | Potency [9] | Potency [10] | Potency [11] | Potency [12] | Potency [13] | Potency [14] | outcome [18] | Potency [15] | Potency [16] | Potency [17]

CC(=O)CC/C=C(\C)CCC=C(C)C
inactive: Potency [1] | Potency [2] | Potency [3] | Potency [4] | Potency [5] | Potency [6] | Potency [7] | Potency [8] | Potency [19] | Potency [9] | Potency [10] | Potency [11] | Potency [12] | Potency [14] | outcome [18] | Potency [15] | Potency [16] | Potency [17]

O=c1oc(=O)c2cc3c(=O)oc(=O)c3cc12
inactive: Potency [1] | Potency [2] | Potency [3] | Potency [4] | Potency [5] | Potency [6] | Potency [7] | Potency [8] | Potency [19] | Potency [9] | Potency [10] | Potency [11] | Potency [14] | outcome [18] | Potency [15] | Potency [16] | Potency [17]

CC(C)(C)NC(=O)[C@H]1CC[C@H]2[C@@H]3CC[C@H]4NC(=O)C=C[C@]4(C)[C@H]3CC[C@]12C
inactive: Potency [1] | Potency [2] | Potency [3] | Potency [4] | Potency [5] | Potency [6] | Potency [7] | Potency [8] | Potency [19] | Potency [9] | Potency [10] | Potency [11] | Potency [12] | Potency [13] | Potency [14] | outcome [18] | Potency [15] | Potency [16] | Potency [17]

O=C(c1ccccc1)c1ccc(O)cc1O
inactive and 43.6 µM (active): Potency [3]
inactive: Potency [1] | Potency [2] | Potency [4] | Potency [5] | Potency [6] | Potency [7] | Potency [8] | Potency [19] | Potency [9] | Potency [10] | Potency [11] | Potency [12] | Potency [14] | outcome [18] | Potency [15] | Potency [17]
55.5 µM (active) and inactive: Potency [16]

O=S(=O)(O)c1ccc(O)cc1
inactive: Potency [1] | Potency [2] | Potency [3] | Potency [4] | Potency [5] | Potency [6] | Potency [7] | Potency [8] | Potency [19] | Potency [9] | Potency [10] | Potency [11] | Potency [12] | Potency [13] | Potency [14] | outcome [18] | Potency [15] | Potency [16] | Potency [17]

C[C@]12CCC(=O)C=C1CC[C@@H]1[C@@H]2C(=O)C[C@@]2(C)[C@H]1CC[C@]2(O)C(=O)CO
active: Potency [19] 5.49 µM
inactive: Potency [1] | Potency [2] | Potency [3] | Potency [4] | Potency [5] | Potency [6] | Potency [7] | Potency [8] | Potency [9] | Potency [10] | Potency [11] | Potency [12] | Potency [13] | Potency [14] | outcome [18] | Potency [16] | Potency [17]

Cc1ccc(C(=O)c2cc(O)c(O)c([N+](=O)[O-])c2)cc1
active: Potency [11] 54.5 µM
54.5 µM (active) and inactive: Potency [16]
inactive: Potency [1] | Potency [2] | Potency [3] | Potency [4] | Potency [5] | Potency [6] | Potency [7] | Potency [8] | Potency [19] | Potency [9] | Potency [10] | PLD induction [13] 0.47% [at 7.66 µM] | Potency [14] | outcome [18] | Potency [15] | Potency [17]

O=[N+]([O-])c1ccc2c(c1)Cc1ccccc1-2
inactive: Potency [1] | Potency [2] | Potency [3] | Potency [4] | Potency [5] | Potency [6] | Potency [7] | Potency [8] | Potency [19] | Potency [9] | Potency [10] | Potency [11] | Potency [12] | Potency [14] | outcome [18] | Potency [15] | Potency [16] | Potency [17]

CCCCC(CC)COCC1CO1 (centres undefined)
inactive: Potency [1] | Potency [2] | Potency [3] | Potency [4] | Potency [5] | Potency [6] | Potency [7] | Potency [8] | Potency [19] | Potency [9] | Potency [10] | Potency [11] | Potency [12] | Potency [14] | outcome [18] | Potency [15] | Potency [16] | Potency [17]

COC(=O)Nc1nc2ccc(S(=O)c3ccccc3)cc2[nH]1 (centres undefined)
inactive: Potency [1] | Potency [2] | Potency [4] | Potency [5] | Potency [8] | Potency [9] | Potency [10] | Potency [11] | Potency [12] | Potency [13] | Potency [14] | outcome [18] | Potency [15] | Potency [17]
inactive and 1.69 µM (active): Potency [7]
inactive and 952 nM (active): Potency [3]
active: Potency [6] 0.952 µM
inactive and 11.9 µM (active): Potency [16]

CN(C)C(=N)N=C(N)N
inactive: Potency [1] | Potency [2] | Potency [3] | Potency [4] | Potency [5] | Potency [6] | Potency [7] | Potency [8] | Potency [19] | Potency [9] | Potency [10] | Potency [11] | Potency [13] | Potency [14] | outcome [18] | Potency [15] | Potency [16] | Potency [17]
